204 variants from a collection of fitness landscapes (doi:10.1126/science.1257360) can be followed below.

B1: PhoQ; a variant is named by its letters at X, in order, P23837 (parent)
chain: MKKLLRLFFPLSLRVRFLLATAAVVLVLSLAYGMVALIGYSVSFDKTTFRLLRGESNLFYTLAKWENNKLHVELPENIDKQSPTMTLIYDENGQLLWAQRDVPWLMKMIQPDWLKSNGFHEIEADVNDTSLLLSGDHSIQQQLQEVREDDDDAEMTHSVAVNVYPATSRMPKLTIVVVDTIPVELKSSYMVWSWFIYVLSANLLLVIPLLWVAAWWSLRPIEALAKEVRELEEHNRELLNPATTRELTSLVRNLNRLLKSERERYDKYRTTLTDLTHSLKTPLXXLQXXLRSLRSEKMSVSDAEPVMLEQISRISQQIGYYLHRASMRGGTLLSRELHPVAPLLDNLTSALNKVYQRKGVNISLDISPEISFVGEQNDFVEVMGNVLDNACKYCLEFVEISARQTDEHLYIVVEDDGPGIPLSKREVIFDRGQRVDTLRPGQGVGLAVAREITEQYEGKIVAGESMLGGARMEVIFGRQHSAPKDE

The full ranking holds about 140,000 sequences; the median of “enrichment ratio after two sorts for PhoP signalling” is about 0, and the highest 2% start at about 11. Only a selection was taken, and the highest values are over-represented in it overall. Where only a bound is given, the exact number is not on record here.

The experiment covers variants of B1. Put plainly: enrichment ratio after two sorts for PhoP signalling (ratio (wild type AVST 3.29)); higher = more functional. As to conditions: with PhoP (E. coli).
As to LEAH, the enrichment ratio worked out at 0.895.
For TEQC, the enrichment ratio is 9.21.
For FELK, the enrichment ratio is at most 0.25.
Next, FTPI: at most 0.25.
Next, MFEY: at most 0.25; WMWW: at most 0.25.
As for PGSG, the enrichment ratio is at most 0.25.
On to GGSG, for which the enrichment ratio was at most 0.25.
Regarding PFSG, the enrichment ratio was at most 0.25.
For KQSG, the enrichment ratio was at most 0.25.
Next, TGSG: 16.4; YTSG: at most 0.25; TSSG: 14.4.
For NSSG, the enrichment ratio was at most 0.25.
Next, TTSG: 19.5.
Turning to KSSG, the enrichment ratio is at most 0.25.
Next, HFSG: at most 0.25; TFSG: 13.9; MWFY: at most 0.25.
Then SQPK, with at most 0.25.
On to VRWV, for which the enrichment ratio was at most 0.25.
Next, SYQC: at most 0.25.
For the variant RTQR, the enrichment ratio was at most 0.25.
In the case of TVSG, the enrichment ratio turned out to be 20.3.
Next, GISG: 8.5.
For GNSG, the enrichment ratio came to 13.2.
Take SPSG: the enrichment ratio was at most 0.25.
With HCSG, the enrichment ratio was at most 0.25.
With GVSG, the enrichment ratio was determined as 7.26.
Then WDLS, with at most 0.25.
Regarding DAKY, the enrichment ratio is at most 0.25.
Then NIQR, with at most 0.25; and THLG, with 14.4; and KKLG, with at most 0.25.
In the case of AFTG, the enrichment ratio was determined as 5.35.
Then ADLG, with 3.46; and APLG, with at most 0.25.
Regarding AHLG, the enrichment ratio came out at 6.95.
Then AILG, with 15.7; and SHLG, with 10.8; and AFLG, with 15.7.
In the case of NHLG, the enrichment ratio is at most 0.25.
Then AFFG, with at most 0.25; and AQLG, with 18.8.
In the case of MEPF, the enrichment ratio was at most 0.25.
For the variant WCFV, the enrichment ratio is at most 0.25.
For GSFI, the enrichment ratio was at most 0.25.
Then RMTQ, with at most 0.25; and YEWD, with at most 0.25.
Then LWMC, with at most 0.25.
Next, QNWS: 8.87.
In the case of PPKF, the enrichment ratio was at most 0.25.
Regarding WPCT, the enrichment ratio was at most 0.25.
Consider SLTH, for which the enrichment ratio was 5.18.
In the case of NKDQ, the enrichment ratio is at most 0.25.
As to FHGD, the enrichment ratio was at most 0.25.
Next, ASLG: 18.2; TTLG: 10.6; FSLG: 8.53.
Next, YTLG: 6.93; TMLG: 11.6.
Regarding ATLG, the enrichment ratio was 12.3.
Regarding DMLG, the enrichment ratio is at most 0.25.
With NMLG, the enrichment ratio was at most 0.25.
Then VRLG, with at most 0.25; and RQGG, with at most 0.25.
With RQFP, the enrichment ratio was at most 0.25.
Then PNPW, with at most 0.25.
With RIWK, the enrichment ratio is at most 0.25.
NTQW: the enrichment ratio is at most 0.25.
Next, QDPH: at most 0.25.
Next, RWEP: at most 0.25.
VLTN: the enrichment ratio is at most 0.25.
Next, SQTN: 8.46; AMTN: 27.1.
Consider DMTN, for which the enrichment ratio is at most 0.25.
Turning to WITN, the enrichment ratio is at most 0.25.
Next, GHTN: 12.9.
On to KYTN, for which the enrichment ratio is at most 0.25.
Next, TMTN: 13.4; THTN: 4.21.
Then VHTN, with at most 0.25; and NMTN, with at most 0.25; and STTN, with 19.3.
Next, YVCF: 0.805; PGGT: at most 0.25; RGRC: at most 0.25.
With FMKW, the enrichment ratio was at most 0.25.
Turning to TWYE, the enrichment ratio is at most 0.25.
Then YSAH, with at most 0.25; and HNNM, with at most 0.25; and QGTS, with at most 0.25.
In the case of GTTN, the enrichment ratio is at most 0.25.
Next, KFTN: at most 0.25; TCTN: 22.5.
In the case of NETN, the enrichment ratio was at most 0.25.
With SPTN, the enrichment ratio was at most 0.25.
Regarding VCTN, the enrichment ratio is at most 0.25.
Next, DETN: at most 0.25; KCTN: at most 0.25.
For the variant ATTN, the enrichment ratio turned out to be 20.6.
Next, TETN: 24.4; SVTN: 16.4.
Regarding YTTN, the enrichment ratio is at most 0.25.
As for RCRT, the enrichment ratio is at most 0.25.
Consider YSIQ, for which the enrichment ratio was at most 0.25.
Next, WKRH: at most 0.25; LAIW: at most 0.25.
On to NWSE, for which the enrichment ratio is at most 0.25.
As to LYIV, the enrichment ratio is at most 0.25.
WHIR: the enrichment ratio was at most 0.25.
Then YPIA, with at most 0.25.
As for GPAN, the enrichment ratio was at most 0.25.
As for AKTN, the enrichment ratio is at most 0.25.
Next, KSTN: at most 0.25; AITN: 22.4.
Next, FIQE: at most 0.25.
In the case of GTVS, the enrichment ratio is at most 0.25.
On to GTMI, for which the enrichment ratio was at most 0.25.
Next, GNVI: 14.7; GIVI: 6.54; GNMI: 46.4.
Next, GIGD: at most 0.25.
Turning to GCVI, the enrichment ratio was at most 0.25.
GIMI: the enrichment ratio worked out at 25.7.
Next, GIFA: at most 0.25; GYMI: at most 0.25; EHCK: at most 0.25.
Next, DQHH: at most 0.25; AQEG: at most 0.25; LKYY: at most 0.25.
Next, FGWK: at most 0.25.
For the variant SEER, the enrichment ratio is at most 0.25.
Next, RPGL: at most 0.25; QLNH: at most 0.25.
Then QENH, with 70.4; and QPNH, with at most 0.25; and QQSH, with at most 0.25.
With QQNS, the enrichment ratio worked out at 8.87.
On to QQNH, for which the enrichment ratio worked out at 12.7.
Regarding HNFM, the enrichment ratio was at most 0.25.
Then KEFR, with at most 0.25; and THMP, with at most 0.25.
HPVY: the enrichment ratio was at most 0.25.
Next, MNCR: at most 0.25; RSFL: at most 0.25.
Then YTFQ, with at most 0.25; and TIWM, with at most 0.25.
As to TINS, the enrichment ratio turned out to be 9.25.
On to RIQM, for which the enrichment ratio was at most 0.25.
For the variant TINM, the enrichment ratio turned out to be 15.1.
Next, TIGM: 21.8; AIQM: at most 0.25; TITM: 17.6.
Consider TICK, for which the enrichment ratio was found to be 1.1.
Regarding TIQM, the enrichment ratio stood at 48.5.
TIYM: the enrichment ratio amounted to 2.83.
Next, TINY: at most 0.25; TIPM: at most 0.25.
Then PGVE, with at most 0.25; and FAIN, with 0.294; and WTRP, with at most 0.25.
Regarding TKVF, the enrichment ratio turned out to be 3.68.
Turning to ANGQ, the enrichment ratio is at most 0.25.
Then SYDT, with at most 0.25.
Regarding PICE, the enrichment ratio was at most 0.25.
Next, LWID: at most 0.25.
Next, FPRV: at most 0.25; TRYF: at most 0.25; GPCS: at most 0.25.
Next, NCLV: 1.12.
Take AACI: the enrichment ratio turned out to be 12.2.
As to AAAI, the enrichment ratio was found to be 1.63.
Next, AACS: 17.3; AACK: at most 0.25.
Then AACE, with 6.4.
Then AANL, with at most 0.25; and IACL, with at most 0.25.
For the variant ANCV, the enrichment ratio was 3.79.
For AACL, the enrichment ratio worked out at 11.3.
Next, KACV: at most 0.25; AACV: 16.2.
On to AACA, for which the enrichment ratio was 7.7.
Then NQPV, with at most 0.25.
Consider KGDN, for which the enrichment ratio was at most 0.25.
As for WHVG, the enrichment ratio is at most 0.25.
Next, HKAD: at most 0.25.
Then LHMM, with at most 0.25.
For the variant SKQW, the enrichment ratio is at most 0.25.
With QCCL, the enrichment ratio is at most 0.25.
Consider LETR, for which the enrichment ratio is at most 0.25.
Then DAMY, with at most 0.25.
Next, MRVV: at most 0.25; ASVY: 2.98.
For the variant ASHQ, the enrichment ratio was at most 0.25.
Consider KSVV, for which the enrichment ratio is at most 0.25.
Turning to ASVL, the enrichment ratio is 16.7.
As to ASMQ, the enrichment ratio came to 29.9.
Regarding ASVV, the enrichment ratio worked out at 14.5.
As to ASRL, the enrichment ratio was at most 0.25.
Turning to ASVA, the enrichment ratio was found to be 4.82.
Next, ASTD: at most 0.25; ASVK: 0.907; ASVT: 15.2.
